Results published in ChEMBL document CHEMBL3988442, “University of Dundee, Small-Polar-MMV Screening Library” (2021).
Out of some 48,000 compounds screened, about 13,000 (27%) showed an effect of 50% or more. This is one part of the list.

system: Wolbachia pipientis; experiment: Anti-Wolbachia Cell-Based Screen; format: functional; design: scale not given: in the data most compounds retested in dose-response had high values; conditions: 5 µM

SMILES | Percent Effect
CN(Cc1ccc2c(c1)OCCO2)C(=O)Cn1cccnc1=O | 7.904%
CN1CCCc2ccc(S(=O)(=O)NC(=O)C3CC=CC3)cc21 | -3.642%
N#Cc1cnc(NCc2ccc(C(=O)NC3CC3)cc2)c(Cl)c1 | -6.229%
CC1N(CC2CC2)C(=O)COC12CCN(C(=O)c1ccncc1)CC2 (stereo not drawn) | -6.799%
O=C(Cc1ccc2c(c1)CCC2)N1CCCC(n2cccn2)C1 (stereo not drawn) | -2.086%
CC(C)C(=O)N1CCCC1c1nc(N(C)C)ncc1-c1ccc(Cl)cc1 (stereo not drawn) | 126.5%
O=S1(=O)NCC2(CCCN(Cc3cccnc3)C2)Oc2ncccc21 (stereo not drawn) | 131.9%
CCn1cnnc1C1CCN(C(=O)c2ccc(OC(C)C)nc2)CC1 | 106.8%
Cc1noc(C2CCN(c3oc(C)nc3C#N)CC2)n1 | -7.205%
Cc1nc(C)n(CC2CCCN2c2ncnc3c2CCC3)n1 (stereo not drawn) | -5.699%
CN1CCC(N[C@@H]2CO[C@H](CNC(=O)Nc3ccccc3)[C@H]2O)CC1 | -15.1%
CN1CCC(N2CCC(CN(Cc3ccncc3)C3CCC3)CC2)CC1 | 7.68%
COCc1nc2c(o1)CN(C(=O)NCc1ccccc1)C2 | 27.3%
O=C(C1CCCC1)N1CCN(Cc2ccncc2)[C@@H]2CS(=O)(=O)C[C@@H]21 | -3.8%
CC(C)S(=O)(=O)NCC1CCCN(C(=O)c2ccc3c(c2)CCC3)C1 (stereo not drawn) | -10.39%
Cc1csc(CN2CCC(C(=O)O)(n3ccc(-c4ccco4)n3)CC2)n1 | 105%
CC(C)N1CCCc2sc(C(=O)NC3CC3)nc21 | -0.2474%
CCN(C)S(=O)(=O)N(Cc1cscn1)c1ccccc1 | -21.13%
Cc1cc(CCC(=O)N2CCCC2)nc(C2CCCN2)n1 (stereo not drawn) | 120.7%
CNC(=O)c1ccc(OC)c(NCc2noc(-c3cccs3)n2)c1 | -3.924%
COc1cccc(NC(C(N)=O)c2ccc(Br)cc2)c1 (stereo not drawn) | 1.947%

SMILES | Percent Effect
N#Cc1ccc(N2CCC(c3nccn3Cc3cscn3)CC2)nc1 | 4.95%
O=C(NCc1nnc2n1CCC2)c1ccc(C2CCCO2)s1 (stereo not drawn) | 92.93%
CS(=O)(=O)NCc1cncc2c1CCN(C(=O)c1cccnc1)C2.Cl.Cl | 94.15%
Cc1noc(C)c1CC(=O)OCc1nc(N)c2ccccc2n1 | -18.91%
CC(C)N1CCC(C(=O)NC[C@H]2CCc3ccccc3O2)CC1 | -3.949%
O=C(Cc1ccccc1)NCc1ccc(-c2ccccc2C(=O)O)cn1 | 101.1%
Cc1[nH]c(-c2ccccc2)nc1C(=O)N1CCC(O)(CO)CC1 | -2.686%
COc1nn(C)c2c1CCCN(C(=O)c1cccc3cccnc13)C2.O=C(O)C(F)(F)F | 97.34%
OCC1CCCCN1c1ccc(-c2nc(-c3ccccc3F)no2)cn1 (stereo not drawn) | 1.745%
Cc1c[nH]nc1C1CCCN1Cc1ncc[nH]1.O=CO (stereo not drawn) | 85.61%
Cc1noc(C)c1CN(C)CC(=O)/N=c1\cc[nH]n1C(C)C1CC1 (stereo not drawn) | -5.789%
Cc1cc(N2CCC(O)(CN(C)C(=O)CCN)CC2)c2cnccc2n1 | 69.28%
Cc1ccc2c(c1)C1(CCN(S(C)(=O)=O)CC1)CN2C(=O)N(C)C | 0.4399%
CC(=O)N1CCCC2(C1)CN(C(=O)C1CCCCC1)CCO2 (stereo not drawn) | -22.57%
Cn1cccc1C(=O)N1CC[C@H]2[C@H](CO[C@H]2CNS(C)(=O)=O)C1 | -6.617%
CCC(C)(C)NC(=O)CN(C)C(c1cccc(F)c1)c1ccccn1 (stereo not drawn) | 3.895%
CCn1cc2c(n1)C(COC)CN(C(=O)COc1ccccc1)C2 (stereo not drawn) | -10.51%
Cn1cc(C2(C)CN(Cc3ccc(N4CCCC4)nc3)CCO2)cn1 (stereo not drawn) | -5.624%
N#Cc1cccnc1NCc1ccc(S(=O)(=O)NC2CC2)cc1 | -3.149%
CC(C)NC(=O)[C@@H]1CN(Cc2nccs2)C[C@H]2OCC[C@H]21 | -53.61%
Cc1cc(CN(Cc2cccs2)CC2CCCO2)no1 (stereo not drawn) | -7.251%

SMILES | Percent Effect
CC/N=c1\nc(NCC)nc2n1C(O)(Nc1cc(C)ccc1C)CS2 (stereo not drawn) | 165.1%
c1ccc(C(CC2CN(Cc3c[nH]cn3)CCO2)c2ccccc2)cc1 (stereo not drawn) | 106.4%
O=C(c1ncoc1C1CCCO1)N1CCCC2(CCCCC2)C1 (stereo not drawn) | -7.896%
Cc1nn(C)c(Cl)c1C1CCCN1C(=O)c1cnn(C)c1C1CC1 (stereo not drawn) | 93.32%
CC(=O)N1N=C(c2ccccc2)OC1C(=O)N(C)CCc1ccccc1 (stereo not drawn) | 94.62%
CSCCC(=O)N1CCN(CC(O)C(C)(C)C)CC1 (stereo not drawn) | -10.5%
O=C(c1ccnnc1)N1CCc2ncnc(C3CCOC3)c2CC1 (stereo not drawn) | -19.12%
OC1CCN(c2ccc(CNc3nc4ccccc4s3)cc2F)CC1 | -3.16%
CCC(CO)n1cnc2scc(C)c2c1=O (stereo not drawn) | 100.6%
CSc1ccccc1C(C(=O)O)N1CCN(Cc2ccccn2)CC1 (stereo not drawn) | 5.13%
Cn1cc(Br)cc1C(=O)NC1(C#N)CC1 | -11.26%
CN1CC2(CCN(Cc3cccc(C#N)c3)CC2)CC1=O | 2.767%
CCc1c(C)[nH]c(C(C)(C)N)nc1=O.Cl | 24.57%
CC(C)C(NC(=O)c1ccccc1F)C(=O)Nc1cnn(C)c1 (stereo not drawn) | 10.34%
Cc1cnc(CN2CCC(N(C)Cc3noc(C4CC4)n3)C2)o1 (stereo not drawn) | 113%
O=S(=O)(c1ccc(-c2nc3c([nH]2)CCNC3)cc1)N1CCCC1 | -8.56%
O=C(COC(=O)Cc1cccs1)NCc1cccc(NC(=O)C2CC2)c1 | 2.841%
O=C(O)C(F)(F)F.O=C(O)C(F)(F)F.c1ccc(CN2CCc3ncnc(-c4ccncc4)c3CC2)nc1 | -25.56%
CCNC(=O)N(C)Cc1ccc(SC)c(OC)c1 | -16.12%
CCN(C(=O)CN1CCCC1c1ccc(OC)cc1)c1ccccc1C (stereo not drawn) | 3.108%
Cn1ncc2c(NCC3CCS(=O)(=O)C3)nc(-c3ccncc3)nc21 (stereo not drawn) | 10.96%
